High-throughput results deposited in PubChem BioAssay by several laboratories.
Only some compounds are listed: those with a hit (about 1.6% of all), similar ones and a draw of the others.
eIF4E-4G inh: blocks eIF4E binding to eIF4G | P63073+Q04637 | TR-FRET eIF4E-eIF4GI(517-606) binding, 2 h | inhibition, % at 21.7 µM | hit rate 0.37% among 220,000 | AID 782;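 active = inhibition above about 30%, limit read from the data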;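 also: 0% = full FRET control wells and 100% = background wells lacking eIF4GI fragment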
eIF4H FP inh: inhibitors of RNA binding by human eIF4H; eIF4H fluorescence polarization binding assay; inhibition, % at 35 µM; hit rate 0.94% among 290,000;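 also: calls also rest on retests at 20 µM and on dose response follow-up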
PABP1 MLLE inh: inhibitors of microRNA-mediated deadenylation, human PABP1 MLLE binding | P11940 | AID 588489 | hit rate 0.36% among 360,000 | GST-MLLE / FITC-PAM2 fluorescence polarization | inhibition, % at 20 µM; in the data active = inhibition above about 35%, passing the limit was not always enough;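 also: plate controls were DMSO wells with GST-MLLE for no effect and wells lacking GST-MLLE protein for full effect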
PABP polyA inh: PABP-poly(A) binding inhibition | P11940 | PABP-poly(A) RNA binding, fluorescence polarization | inhibition, % at 35 µM | hit rate 1% among 290,000 | AID 2014;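 also: calls also rest on retests at 20 µM and on dose response follow-up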
PERK inh: human PERK inhibition, primary cell-based screen | Q9NZJ5 | CHO PERK-DD fusion, SEAP luminescence translation reporter | inhibition, % at 5.6 µM | hit rate 0.17% among 220,000 | AID 1416;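 active = inhibition above the mean inhibition of all tested compounds plus 3 SD, set separately per screening campaign, cut at about 2.9% in these data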;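 also: PERK kinase domain activated by AP20187 dimerizer at 100 nM; 0% = DMSO with dimerizer and 100% = rapamycin at 8.4 µM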
An asterisk follows results filed as active; ? = inconclusive; . = no result shown; + = active, no number; [ ] = dose if it differs, or a comment. Unless noted, no rule for the calls is given here.

SMILES | eIF4E-4G inh | eIF4H FP inh | PABP1 MLLE inh | PABP polyA inh | PERK inh
CCc1nnc(NC(=O)CSc2nnc(-c3ccncc3)n2C)s1 | -7.6 | -0.5 | 10.2 | 10.6 | 3.3*
CC(=O)Nc1cccc(NC(=S)Nc2ccc(F)c(Cl)c2)c1 | 92.5* | 16.9 | 25.4 | 8.4 | 0.8
COc1ccccc1N(C(=O)CCl)c1cn(C(C)=O)c2ccccc12 | -3.8 | 3.6 | -5.2 | -6.5 | -1.5
CSc1nc(N)nc2c1ncn2CC(=O)NCc1ccc2c(c1)OCO2 | . | . | 3.9 | . | .
COc1ccccc1N1C(=O)N(C(C)=O)C2C1Nc1ccccc1N2C (stereo unspecified) | -0.6 | 78.3* | -36.6 | 110.4* | -1.0
COC(=O)c1cc(-c2ccccc2)sc1NC(=O)CN1C(=O)c2ccccc2C1=O | 1.5 | -7.7 | 36.3* | -5.5 | 0.3
CC[C@H](C)[C@H](NC(=O)OCc1ccccc1)C(=O)OCC(=O)N1CCN(c2ccc(F)cc2)CC1 | . | . | 6.7 | . | .
CC1CCN(c2ccccc2NC(=S)NC(=O)c2ccc(-c3cccc([N+](=O)[O-])c3)o2)CC1 | -4.2 | 25.0 | 42.3* | 18.0 | 0.7
Cc1oc(/N=C/c2ccc(Cl)cc2)c(C#N)c1C | 3.0 | 53.2* | -1.7 | 68.4* | 1.0
Cc1cnc(C(=O)OCC(=O)c2cc(C)n(CCc3ccc(F)cc3)c2C)cn1 | . | . | -6.4 | . | .
O=C(O)COn1c(-c2ccccc2)nc2ccc([N+](=O)[O-])cc21 | 20.8 | 104.3 | 34.1 | 83.9* | -0.1
O=C(NC(c1ccc(Cl)cc1)c1cc(Cl)c2cccnc2c1O)c1cccnc1 (stereo unspecified) | 4.3 | ? | -1.5 | 89.7* | 0.7
C/C=C/C1=CC(=O)C[C@H](c2ccc(F)cc2)C1 | . | . | 2.2 | . | .
O=C(COC(=O)Cc1ccc(F)cc1)NCc1ccco1 | 8.4 | 92.8* | -12.3 | + | 0.4
Cc1ccc(/C=N/c2sc3c(c2C(N)=O)CCCC3)o1 | -1.0 | 73.6* | -2.2 | 16.5 | 1.7
CCN1/C(=C/c2cccc[n+]2C)Sc2ccc(OC)cc21 | . | -9.3 | -140.3 | 47.7 | .
CC1(C)CC(=O)C2=C(C1)Nc1ccccc1NC2c1cccc(F)c1 (stereo unspecified) | . | 5.5 | 9.5 | 0.2 | .
CC(=O)Nc1ccc(C2=NNC(=NCC3CCCO3)SC2)cc1 (stereo unspecified) | 2.8 | -4.4 | -22.4 | 5.1 | 0.6
COCCNC(=O)c1c[nH]n2c(=O)cc(C3CCN(C(=O)OC(C)(C)C)CC3)nc12 | -4.8 | -8.9 | -4.2 | 3.2 | 3.8*
CCCc1cc(=O)[nH]c(SCC(=O)Nc2ccc(OC(F)F)cc2)n1 | 2.9 | -2.1 | -7.1 | 7.9 | 2.5
Cc1ccc(C)c(Nc2ncccc2C(=O)NCc2cccs2)c1 | 0.5 | ? | 7.5 | 75.7* | -0.2
COc1cccc(N(C(=O)c2sc(C)nc2C)C(C(=O)NCC2CCCO2)c2ccccc2)c1 (stereo unspecified) | . | -18.2 | -4.5 | -6.2 | .
O=C1C(Cl)=C(N2CCN(Cc3ccccc3)CC2)C(=O)N1Cc1ccccc1 | -3.5 | 18.0 | 64.8* | 30.7 | -0.7
Cc1ccc2nc(/C(C#N)=C/c3ccc(-c4ccccc4C(=O)O)o3)[nH]c2c1 | . | ? | -125.6 | ? | .
Cn1cc(NC(=O)Nc2ccc(C(F)(F)F)cc2)c(C(F)(F)F)n1 | 1.0 | 4.8 | 10.6 | 6.1 | 3.9*
SMILES | eIF4E-4G inh | eIF4H FP inh | PABP1 MLLE inh | PABP polyA inh | PERK inh
CCOC(=O)C1=C(CSc2nc(-c3ccncc3)ccc2C#N)OC(N)=C(C#N)C1c1cccnc1 (stereo unspecified) | 2.3 | 119.5* | 0.8 | 119.0* | 0.7
CCCCCCSc1ccc([C@H]2N[C@@](CC(C)C)(C(=O)OC)[C@H]3C(=O)N(C)C(=O)[C@@H]23)cc1OC | . | . | 1.5 | . | .
Nc1nc2ccc([N+](=O)[O-])cc2[nH]1 | 9.4 | -1.7 | -2.6 | 7.9 | 0.0
COc1ccccc1C(=O)Nc1nnc(-c2ccc(F)cc2)o1 | -7.0 | -5.2 | 13.6 | 0.1 | 1.0
Cc1ccc(C23CC4CC(CC(CN)(C4)C2)C3)cc1 | 86.2* | -0.9 | 9.7 | -7.1 | 0.0
CC(C)(C)NC(=O)CSc1nc2ccc(NC(=O)CSc3nnc(N)s3)cc2s1 | 2.2 | 1.9 | -151.3 | -1.2 | 0.2
O=C(COC(=O)C1COc2ccccc2O1)Nc1ccccc1OC(F)F (stereo unspecified) | . | . | -6.5 | . | .
CC1CCN(c2ccc(NC(=S)NC(=O)c3ccco3)cc2)CC1 | -6.8 | -3.7 | 17.8 | -3.4 | 0.3
CCOc1ccc(-n2c(SC(C)C)nc3c(c2=O)SCC3)cc1 | -1.1 | 76.4 | 8.4 | + | 0.0
O=C1CC(=O)N(Cc2ccco2)C(=S)N1 | -1.4 | 63.5* | -118.3 | 83.9* | 2.3
S=C(NNc1cccc(Cl)c1)NC1CCCCC1 | -2.1 | 3.3 | -83.3 | 69.4* | -1.3
CCCOC(=O)c1c(NC(=O)C2CCCO2)sc(C(=O)OC)c1C (stereo unspecified) | -7.5 | 0.0 | 44.7* | 0.2 | 1.2
CC(/C=N/n1cnnc1)=C\c1ccco1 | 9.3 | 71.7 | 2.5 | + | 0.7
Cc1ccnc(SC2CC(=O)N(c3ccc(C(C)C)cc3)C2=O)n1 (stereo unspecified) | . | 15.5 | 12.2 | 6.6 | .
O=C(CN1C(=O)/C(=C/c2ccccc2)SC1=S)Nc1ncc(Cc2ccccc2)s1 | -16.6 | -2.5 | 16.3 | 14.8 | -0.6
CCCCCCc1cc2cc(C(N)=O)c(=N)oc2cc1O | -4.9 | 96.2* | . | 107.8* | 0.8
COc1cccc(CNC(=O)C2CCN(S(=O)(=O)c3ccccc3)CC2)c1 | -6.0 | 5.1 | -5.3 | -4.3 | 0.3
O=C(Cn1cnc2c(NCc3ccccc3)ncnc21)NCc1ccc2[nH]ccc2c1 | . | . | 0.5 | . | .
CCC(NS(=O)(=O)c1cccs1)c1ccc(C)cc1 (stereo unspecified) | . | . | 3.7 | . | .
CCCCOc1[nH]c2nc(-c3ccco3)n(Cc3ccco3)c(=N)c2c1C#N | 12.7 | 126.6* | 94.6 | 118.4* | 1.3
Cc1nc2ccc(NC(=O)C3COc4ccccc4O3)cc2s1 (stereo unspecified) | 0.3 | . | -102.0 | . | 0.3
CCN=C1S/C(=C\c2ccc(-c3cccc(C(=O)O)c3)o2)C(=O)N1CC | 3.2 | 64.2* | 9.2 | 1.0 | 1.1
CC(C)(C)C(=O)Nc1cccc2[nH]ncc12 | 4.5 | 1.5 | 12.0 | 2.2 | 1.4
O=C(Cc1ccc(F)cc1)Nc1ccc2[nH]ncc2c1 | . | 2.0 | -7.1 | 5.5 | .
C/C=C/C(=O)OCC(=O)Nc1cccc(F)c1 | 1.9 | 2.2 | 7.7 | -13.2 | 0.7
SMILES | eIF4E-4G inh | eIF4H FP inh | PABP1 MLLE inh | PABP polyA inh | PERK inh
O=C(COC(=O)c1cccc(Cl)c1)Nc1cc(Cl)ccc1Oc1ccccc1 | -2.7 | -6.6 | 4.3 | -7.4 | -1.6
O=C1C(Cl)=C(NC2CCCCC2)C(=O)N1Cc1ccccc1 | -1.2 | -1.3 | -15.0 | 1.0 | 0.3
COc1ccc(C(CC(=O)N2CCCCC2)c2c(OC)cc(OC)c3c(-c4ccccc4)cc(=O)oc23)cc1 (stereo unspecified) | 25.9 | . | 0.5 | . | .
C=CCN=c1scc(-c2ccco2)n1/N=C/c1ccc(O)c(O)c1O | 6.3 | 91.6* | 10.8 | 41.7* | 0.6
O=C(Nc1cccc(C(F)(F)F)c1)c1ccc2nc(-c3ccco3)c(-c3ccco3)nc2c1 | 11.2 | 74.8* | -14.4 | 31.1* | -1.2
O=C(COc1ccccc1C(=O)N/N=C\c1ccc(O)c(O)c1)N/N=C/c1ccc(O)c(O)c1 | 3.2 | 74.3* | 5.2 | 41.7* | 1.6
Cc1ccc2c(c1)-c1c(ssc1=S)C(C)(C)N2C(=O)CSc1nncn1C | 5.1 | 2.4* | 25.0 | 55.5* | -0.8
C=CCn1c(SC(F)F)nc2scc(-c3ccco3)c2c1=O | . | -11.1 | -4.9 | 9.5 | .
Cc1cc(C)n2cc(CSc3nnc(N)s3)nc2n1 | 2.4 | -4.0 | 39.6* | 1.8 | 0.5
